This note sets out measurements from PubChem BioAssay (NCATS).

Molecules are shown by their SMILES. “And” between values parts separate entries of the source, which are not always exact repeats. Identical values can stand only once. Inconclusive results are not listed. The source made the active and inactive calls. Unless noted, calls come from the whole dose curve; as a rule, active = well fitted curve in the direction sought with a large enough effect; inconclusive = small, poorly fitted or top-dose-only effect, or another doubt; inactive = no such curve, though single readings can be large; an effect the other way counts as inactive or inconclusive.

The nature of assay [1]: Cell Viability - BJ (AID 421; calls by dose curve;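 note: potency is the fitted concentration of half-maximal effect; cells exposed to compound for 40 hours at 37 °C before readout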). The note with it: BJ fibroblast viability, qHTS. The method in brief:
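Cytotoxicity as drop in intracellular ATP (CellTiter-Glo, 20 min RT) after 40 hr compound exposure of BJ fibroblasts at 37 °C. Titrations scaled between DMSO and 100 uM tamoxifen, Hill-fitted for AC50.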

Assay [2] in a line: Cell Viability - Hek293 (AID 427;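 active = compounds whose dose-response curve shows a full or clear partial loss of cell viability, called from curve shape rather than a numeric limit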;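 note: potency is the fitted concentration of half-maximal effect; cells exposed to compound for 40 hours at 37 °C before reading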). The note with it: qHTS. The method in brief:
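Luminescent ATP content (CellTiter-Glo, 20 min at room temperature) was measured after a 40 hr, 37 °C compound exposure of HEK293 cells. AC50 values came from Hill-equation fits of qHTS concentration-response data normalized to DMSO and 100 uM tamoxifen.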

Assay [3] is described as follows: Cell Viability - H-4-II-E (AID 543).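 Note: cells exposed to compound for 40 hours; nearly all actives have a fitted effect of over 35% in size.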 Note: potency is the fitted concentration of half-maximal effect. As to conditions: H-4-II-E rat hepatoma viability; series mostly up to 92.2 µM. The method in brief: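 Here, cytotoxicity is measured in the rat hepatoma line H-4-II-E as loss of intracellular ATP after 40 hr compound treatment, detected by luciferase luminescence.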
The nature of assay [4]: MultiTox-Fluor Cytotoxicity Assay - LYMP1-001 - Live Cells (AID 947).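 Note: 0% = DMSO only and full inhibition = tetraoctylammonium bromide control.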 The note with it: LYMP1-001 lymphoblastoid cells, live-cell protease fluorescence viability; series mostly up to 92.2 µM.
A short description of assay [5]: Cell Viability - LYMP2-004 (AID 966).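 Note: plate controls were DMSO only for no effect and tetraoctylammonium bromide control for full effect; nearly all actives have a fitted effect of over 65% in size.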 As to conditions: LYMP2-004 lymphoblastoid cell viability, qHTS; series mostly up to 92.2 µM. The method in brief:
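Acute toxicity is scored as a concentration-dependent drop in intracellular ATP, quantified by luciferase luminescence, in human lymphoblastoid cells exposed to compound for 24 hr. AC50 derives from Hill-equation modelling.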

Assay [6] concerns the target Glucocorticoid receptor (Homo sapiens) (UniProt P04150). Nature of the assay: qHTS assay for small molecule agonists of glucocorticoid receptor signaling (AID 588532; active = well fitted curve in the direction sought with a large enough effect in the signal ratio, with a control signal flat; the % refers to the signal ratio;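 note: 100% = dexamethasone at 0.1 µM and 0% = DMSO only wells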). The note with it: HeLa MMTV-bla, beta-lactamase ratio, agonist, 18 h; stronger effect = higher value; percent of dexamethasone control, DMSO zero. Put shortly:
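MMTV-bla HeLa beta-lactamase reporter cells in 1% charcoal/dextran FBS medium, compounds up to 92 uM for 18 h at 37 C, CCF4 readout; normalized to 0.1 uM dexamethasone (100%), EC50 and efficacy from Hill fits.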
Background: Quantitative high-throughput screening tests each substance at several concentrations.

The target is the same in assay [7]. The assay can be described thus: qHTS assay for small molecule antagonists of glucocorticoid receptor signaling (AID 588533; active = well fitted inhibition curve with a large enough effect in the signal ratio, with a control signal flat, not every such curve was filed as active; the % refers to the signal ratio;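 note: cells stimulated with 2 nM dexamethasone as agonist; % is set by controls: 0 for no effect and ±100 for the full control effect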). As to conditions: HeLa MMTV-bla, GRE beta-lactamase ratio, antagonist mode, 18 h; series mostly up to 76.8 µM. The method in brief: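 Antagonist-mode qHTS: compound titrations added to GRE-bla HeLa cells, then dexamethasone 2 nM final; 18 h, 37 C. CCF4 FRET fluorescence normalized to dexamethasone and DMSO; IC50 from Hill fit.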

Assay [8] in a line: qHTS assay for small molecule agonists of the antioxidant response element (ARE) signaling pathway (AID 651741; active = well fitted activation curve with a large enough effect in the signal ratio; the % refers to the signal ratio; note: potency is the fitted concentration of half-maximal effect; for activation: % of control where 0% means no effect). As to conditions: HepG2 ARE-bla reporter, beta-lactamase FRET ratio, 16 h; series mostly up to 96 µM. Put shortly: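 HepG2 ARE-bla cells plated at 2,000 cells/well and incubated 5 h at 37 C/5% CO2 received 23 nL compound in DMSO. After 16 h at 37 C, LiveBLAzer B/G FRET substrate was applied for 2 h at room temperature and fluorescence read.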

A short description of assay [9]: qHTS assay for environmental chemicals that activate the Aryl hydrocarbon Receptor (AhR) signaling pathway (AID 651777). Note: % of control where 0% means no effect; nearly all actives have a fitted effect of over 15% in size. The note with it: 1A2-DRE human hepatoma cells, luciferase, 24 h; activation: stronger effect = higher value. The method in brief: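 Concentration–response screening used 1,200 1A2-DRE cells per well, 24 hr compound exposure (37 C, 5% CO2), and One-Glo luminescence as the AhR-driven CYP1A2 reporter signal.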

Assay [10] can be described thus: Cell Viability - Jurkat (AID 426;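 active = dose-dependent loss of cell ATP signal giving a full or clear fitted curve, ranked by lower potency value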;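 note: potency is the fitted concentration of half-maximal effect; cells exposed to compound for 40 hours at 37 °C before ATP read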). As to conditions: qHTS. The method in brief: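 Seed 5000 Jurkat E6-1 cells/well; add compound; incubate 40 hr at 37 °C; add CellTiter-Glo; wait 20 min at room temperature; read luminescence. Fit concentration-response with Hill equation for AC50.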
The target in assay [11] is Estrogen receptor (Homo sapiens) (UniProt P03372). Nature of the assay: qHTS assay for small molecule antagonists of estrogen receptor alpha signaling (AID 588513; active = well fitted curve in the direction sought with a large enough effect in the signal ratio, with a control signal flat, not every such curve was filed as active; the % refers to the signal ratio; note: % is set by controls: 0 for no effect and ±100 for the full control effect). The note with it: ER-alpha-UAS-bla HEK293, beta-lactamase ratio, antagonist mode; series mostly up to 76.9 µM. The method in brief: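 ER-alpha-UAS-bla GripTite HEK 293 cells in medium with 2% charcoal/dextran-treated FBS were preincubated 4 h at 37 C, dosed with compound (1:2 titration), stimulated with 0.5nM 17-beta-estradiol for 18 h, then read by CCF4 beta-lactamase fluorescence.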
Estrogen receptor (Homo sapiens), sequence (P03372 whole entry, looked up): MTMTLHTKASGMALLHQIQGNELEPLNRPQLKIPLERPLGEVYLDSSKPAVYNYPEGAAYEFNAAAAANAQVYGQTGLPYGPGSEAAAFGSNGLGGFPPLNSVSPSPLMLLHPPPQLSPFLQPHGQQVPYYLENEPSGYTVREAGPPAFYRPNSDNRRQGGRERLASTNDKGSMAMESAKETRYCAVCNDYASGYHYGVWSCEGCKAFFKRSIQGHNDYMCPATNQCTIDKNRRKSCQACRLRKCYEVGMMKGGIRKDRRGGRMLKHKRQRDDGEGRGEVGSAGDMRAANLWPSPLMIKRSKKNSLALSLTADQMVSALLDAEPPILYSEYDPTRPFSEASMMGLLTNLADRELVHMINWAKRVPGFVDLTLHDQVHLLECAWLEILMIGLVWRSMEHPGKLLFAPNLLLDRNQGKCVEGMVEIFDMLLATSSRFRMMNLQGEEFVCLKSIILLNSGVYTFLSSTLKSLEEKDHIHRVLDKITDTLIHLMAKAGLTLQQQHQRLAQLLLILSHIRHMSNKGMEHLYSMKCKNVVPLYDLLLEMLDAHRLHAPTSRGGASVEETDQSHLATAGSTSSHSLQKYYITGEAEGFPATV

Assay [12] shares this target. Nature of the assay: qHTS assay for small molecule agonists of estrogen receptor alpha signaling (AID 588514; calls by dose curve;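 note: 0% = vehicle only and 100% = reference agonist; nearly all actives have a fitted effect of over 70% in size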). The note with it: ER-alpha-UAS-bla HEK293, beta-lactamase ratio, 18 h; series mostly up to 76.8 µM. Put shortly: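 Reporter-gene assay. […] controls beta-lactamase in HEK 293 GripTite cells; after 18 hrs with compound, CCF4 substrate is added for 2 hrs and fluorescence is read.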

For assay [13], the target named is Peroxisome proliferator-activated receptor gamma (Homo sapiens) (UniProt P37231). Nature of the assay: qHTS assay for small molecule agonists of peroxisome proliferator-activated receptor gamma signaling (AID 588536; active = well fitted curve in the direction sought with a large enough effect in the signal ratio, with a control signal flat, not every such curve was filed as active; the % refers to the signal ratio;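 note: 0% = DMSO basal wells and 100% = rosiglitazone at 2 µM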). As to conditions: HEK293 PPARg-UAS-bla, beta-lactamase ratio, 16 h, percent of rosiglitazone response, DMSO as zero; series mostly up to 76.7 µM. The method in brief:
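Ratiometric blue/green fluorescence (405 nm excitation; 460 and 530 nm emission) from CCF4-loaded HEK293 reporter cells serves as signal. Exposure to test compounds lasts 16 h at 37 C in medium containing 1% charcoal/dextran-treated serum.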

Assay [14] can be described thus: qHTS assay for small molecule disruptors of the mitochondrial membrane potential - 5 hr assay (AID 651755; calls by dose curve; note: % is set by controls: 0 for no effect and ±100 for the full control effect; nearly all actives have a fitted effect of over 40% in size). The note with it: JC-1-type ratio dye; series mostly up to 92.2 µM. Put shortly: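 HepG2 cells (2,000/well), attached overnight, exposed to compound 5 hr at 37C, then Mito-MPS dye 30 min. Fluorescence read for monomers (490/535 nm) and aggregates (540/590 nm).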

Assay [15] is described as follows: Cell Viability - NIH 3T3 (AID 541).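 For activity change, negative = cytotoxicity: plate controls were DMSO alone for no effect and tamoxifen positive control for full effect.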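 Note: cells exposed to compound for 40 hours; nearly all actives have a fitted effect of over 25% in size.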 Note: potency is the fitted concentration of half-maximal effect. As to conditions: NIH 3T3 cell viability, qHTS; activity change, negative = cytotoxicity: at 92.2 µM (top of the series). The method in brief: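 AC50 values reflect concentration-dependent loss of intracellular ATP in NIH 3T3 cells after 40 hr treatment in complete culture medium, quantified by luciferase-based luminescence.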

Assay [16] can be described thus: qHTS assay for small molecule antagonists of peroxisome proliferator-activated receptor delta signaling (AID 588535; active = well fitted inhibition curve with a large enough effect in the signal ratio, with a control signal flat, not every such curve was filed as active; the % refers to the signal ratio;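 for max response: cells co-treated with a PPAR-delta agonist as stimulator during compound exposure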). As to conditions: HEK293T PPARd-UAS-bla, beta-lactamase FRET ratio, 18 h; 460 nm channel. The method in brief:
(§1)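 Cells were seeded at 4000 per well in assay medium containing 2% charcoal/dextran FBS and held 5 hrs at 37 C. Compounds were then added for 18 hrs. CCF4 substrate was applied for 2 hrs at room temperature before fluorescence reading.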

Assay [17] concerns the target Peroxisome proliferator-activated receptor delta (Homo sapiens) (UniProt Q03181). Described as above. The note with it: HEK293T PPARd-UAS-bla, beta-lactamase FRET ratio, 18 h; series mostly up to 76.7 µM. The method in brief:
as §1

Assay [18] has as its target Peroxisome proliferator-activated receptor gamma (Homo sapiens) (UniProt P37231). Nature of the assay: qHTS assay for small molecule antagonists of peroxisome proliferator-activated receptor gamma signaling (AID 588537; active = well fitted inhibition curve with a large enough effect in the signal ratio, with a control signal flat, not every such curve was filed as active; the % refers to the signal ratio;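 note: reporter cells co-stimulated with 50 nM rosiglitazone agonist during compound treatment; % of control where 0% means no effect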). The note with it: HEK293 PPARg-UAS-bla, beta-lactamase ratio, antagonist mode; series mostly up to 76.8 µM. Put shortly:
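Step one: plate 3000 HEK293 UAS-bla cells per well in medium with 1% stripped serum and hold 6-6.5 h at 37 C. Step two: add compound and 50 nM agonist for 16 h. Step three: CCF4 loading, fluorescence read.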

A short description of assay [19]: qHTS assay for small molecule agonists of the antioxidant response element (ARE) signaling pathway measured by Nrf2-dependant transcriptional activity (AID 720636; active = well fitted curve in the direction sought with a large enough effect in the repeat runs; an effect the other way counts as inactive or inconclusive; note: % of control where 0% means no effect). The note with it: ARE-luc HepG2, Nrf2 luciferase reporter, 16 h; series mostly up to 92.4 µM. Put shortly:
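Attachment 6 hr at 37 C, then compound versus DMSO vehicle for 16 hr in ARE-luc HepG2 cells (1% dialyzed FBS); luminescence recorded 30 min after ONE-Glo addition at room temperature.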

Assay [20] deals with Retinoic acid receptor RXR-alpha (Homo sapiens) (UniProt P19793). Nature of the assay: qHTS assay for small molecule agonists of retinoid X receptor alpha signaling (AID 588544; calls by dose curve;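 note: 0% = DMSO basal wells and 100% = reference agonist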). The note with it: HEK293T RXRa-UAS-bla, beta-lactamase reporter, 18 h; series mostly up to 76.7 µM.
Retinoic acid receptor RXR-alpha (Homo sapiens), sequence (P19793 whole entry, looked up): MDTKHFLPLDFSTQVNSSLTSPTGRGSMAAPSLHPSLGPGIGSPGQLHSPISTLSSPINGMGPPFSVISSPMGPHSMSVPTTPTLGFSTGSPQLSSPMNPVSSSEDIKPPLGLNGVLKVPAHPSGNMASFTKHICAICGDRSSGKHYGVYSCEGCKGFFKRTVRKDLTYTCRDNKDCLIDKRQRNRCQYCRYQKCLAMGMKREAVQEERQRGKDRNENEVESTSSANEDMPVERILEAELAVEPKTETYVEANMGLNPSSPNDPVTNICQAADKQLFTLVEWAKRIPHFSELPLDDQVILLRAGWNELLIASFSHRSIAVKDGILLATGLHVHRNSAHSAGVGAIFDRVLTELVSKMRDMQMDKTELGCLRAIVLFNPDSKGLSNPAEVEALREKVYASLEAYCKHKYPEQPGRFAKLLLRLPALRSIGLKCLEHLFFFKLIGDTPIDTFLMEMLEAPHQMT

Glucocorticoid receptor (Homo sapiens), sequence (P04150 whole entry, looked up): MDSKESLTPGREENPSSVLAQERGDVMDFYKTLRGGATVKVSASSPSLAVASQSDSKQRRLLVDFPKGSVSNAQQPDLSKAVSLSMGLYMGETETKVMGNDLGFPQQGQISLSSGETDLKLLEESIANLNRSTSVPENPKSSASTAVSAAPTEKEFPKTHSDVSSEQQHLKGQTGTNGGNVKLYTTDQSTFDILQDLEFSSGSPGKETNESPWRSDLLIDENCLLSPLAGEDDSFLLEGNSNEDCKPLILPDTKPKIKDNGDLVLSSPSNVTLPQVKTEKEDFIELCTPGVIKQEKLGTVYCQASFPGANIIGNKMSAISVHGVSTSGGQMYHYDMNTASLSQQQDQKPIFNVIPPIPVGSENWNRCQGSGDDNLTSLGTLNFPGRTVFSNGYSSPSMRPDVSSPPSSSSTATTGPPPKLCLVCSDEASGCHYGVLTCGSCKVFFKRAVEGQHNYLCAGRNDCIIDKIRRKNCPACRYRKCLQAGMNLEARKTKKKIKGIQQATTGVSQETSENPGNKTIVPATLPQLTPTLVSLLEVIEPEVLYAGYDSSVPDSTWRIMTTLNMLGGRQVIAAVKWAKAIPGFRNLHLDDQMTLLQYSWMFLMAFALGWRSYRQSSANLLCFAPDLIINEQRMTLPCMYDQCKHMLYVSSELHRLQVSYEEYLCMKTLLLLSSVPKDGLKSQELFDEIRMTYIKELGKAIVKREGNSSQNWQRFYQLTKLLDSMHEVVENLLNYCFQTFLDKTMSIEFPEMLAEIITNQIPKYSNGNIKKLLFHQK
Peroxisome proliferator-activated receptor delta (Homo sapiens), sequence (Q03181 whole entry, looked up): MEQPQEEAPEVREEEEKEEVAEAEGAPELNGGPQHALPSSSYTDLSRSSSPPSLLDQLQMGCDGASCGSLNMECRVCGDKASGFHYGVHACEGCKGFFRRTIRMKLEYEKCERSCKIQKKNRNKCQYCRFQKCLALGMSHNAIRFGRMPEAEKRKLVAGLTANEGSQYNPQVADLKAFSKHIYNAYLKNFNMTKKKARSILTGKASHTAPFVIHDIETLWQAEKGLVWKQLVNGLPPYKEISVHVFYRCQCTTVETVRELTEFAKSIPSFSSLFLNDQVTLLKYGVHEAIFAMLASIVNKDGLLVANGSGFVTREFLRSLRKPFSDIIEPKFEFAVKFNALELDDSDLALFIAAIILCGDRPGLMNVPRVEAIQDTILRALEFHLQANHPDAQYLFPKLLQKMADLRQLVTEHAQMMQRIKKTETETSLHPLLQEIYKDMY
Peroxisome proliferator-activated receptor gamma (Homo sapiens), sequence (P37231 whole entry, looked up): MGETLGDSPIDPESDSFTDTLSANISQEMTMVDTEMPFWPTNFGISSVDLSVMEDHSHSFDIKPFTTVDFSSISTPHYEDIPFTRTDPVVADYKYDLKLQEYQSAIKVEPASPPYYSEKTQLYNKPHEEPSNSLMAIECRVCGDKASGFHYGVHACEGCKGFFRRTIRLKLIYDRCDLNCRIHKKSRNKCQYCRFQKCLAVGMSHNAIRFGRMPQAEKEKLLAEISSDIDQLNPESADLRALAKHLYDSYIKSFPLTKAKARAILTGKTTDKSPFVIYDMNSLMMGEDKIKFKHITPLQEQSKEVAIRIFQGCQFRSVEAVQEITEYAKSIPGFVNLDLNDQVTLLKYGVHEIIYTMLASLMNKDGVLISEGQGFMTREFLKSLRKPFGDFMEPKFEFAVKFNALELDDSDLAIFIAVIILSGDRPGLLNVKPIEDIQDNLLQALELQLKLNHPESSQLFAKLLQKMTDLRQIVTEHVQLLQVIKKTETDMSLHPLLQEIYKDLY

In the case of `CCCCC(CC)COC(=O)c1ccc(C(=O)OCC(CC)CCCC)c(C(=O)OCC(CC)CCCC)c1` (stereo not drawn), the Potency in assay [1] and in assay [2] was > 92 µM (inactive) throughout. The Potency result in [3], in [5] and in assay [8] was “inactive” in each case. Besides, the call in assay [4] and in assay [7] was inactive. For the same compound, the activation was -5.8% (inactive) in assay [6] and -0.0808% (inactive) in [9].

For the compound `Nc1cccc2ccccc12`, the Potency in [1] was > 92 µM (inactive); in [10], 33 µM (active). Moreover, the compound was classed as inactive in assay [4] and in [13]. The Potency result in [5], in [11], in [12] and in assay [14] was “inactive” in each case.

Turning to `CC(C)[C@]12CC(=O)[C@H](C)[C@H]1C2`, the Potency in assay [1] and in assay [10] was > 92 µM (inactive) throughout. Besides, the Potency result in assay [15], in assay [3], in assay [5], in assay [18], in assay [8] and in [14] was “inactive” in each case. The Potency result in assay [19] is “inactive”. Also, the compound was classed as inactive in assay [4] and in assay [17]. For the same compound, the max response in assay [16] is 17.2% and -10.4%. For the same compound, in assay [9], the activation was -0.165% (inactive) and 1.56% (inactive).

Regarding `CC(C)Br`, the Potency in [1] and in [10] was > 92 µM (inactive) throughout. Also, the Potency entry in assay [15], in assay [3], in [11], in assay [12], in assay [18] and in assay [8] was “inactive” in each case. Besides, the Potency entry in assay [14] and in [19] was “inactive” each time. The result in [7], in [13] and in assay [20] was inactive. In addition, the activation in assay [9] was -0.85% (inactive).

As for `N#CC(Cl)(Cl)Cl`, the Potency in assay [1] and in assay [2] was > 92 µM (inactive) throughout. Further, the Potency entry in [15], in assay [3], in assay [11], in assay [12], in [8] and in [14] was “inactive” in each case. In assay [19], the Potency result is “inactive”. Moreover, the result in assay [4], in assay [7], in assay [13] and in assay [20] was inactive. Besides, the activation is 5.98% (inactive) in assay [6] and 0.19% (inactive) in assay [9].

As for `O=[N+]([O-])c1c(Cl)c(Cl)c(Cl)c(Cl)c1Cl`, the Potency in assay [1] was > 92 µM (inactive); in assay [10], > 92 µM (inactive); in assay [15], 31.6 µM (active); in assay [8] it was 37.6 µM (active) and 24.3 µM (active). The Potency entry in assay [3], in assay [5], in assay [11], in assay [12] and in assay [14] was “inactive” each time. Moreover, the activation was -3.84% (inactive) and -0.795% (inactive) in assay [6]; -0.0122% (inactive) and 2.68% (inactive) in [9]. Further, the result in [7], in assay [17] and in [20] was inactive. In assay [16], the max response was 0.973%.

As for `Nc1ccc(Oc2ccc(N)cc2)cc1`, the Potency in assay [1] and in assay [10] was > 92 µM (inactive) throughout. Further, the Potency result in [5], in assay [8] and in assay [19] was “inactive” each time. Further, the activation in [6] was -1.85% (inactive) and -6.36% (inactive); in assay [9], 2.36% (inactive) and 5.82% (inactive). Also, the outcome in [7], in assay [17], in assay [13] and in [20] was inactive. Moreover, the max response in assay [16] came to 31.7%.

With `C=CCCC#N`, the Potency in assay [1] and in assay [10] was > 92 µM (inactive) each time. Also, the Potency result in assay [3], in assay [11], in [12] and in assay [19] was “inactive” throughout. For the same compound, the call in assay [4], in assay [13] and in assay [20] was inactive. Also, the activation in [6] was -1.36% (inactive).

For `O=[N+]([O-])/C=C/c1ccccc1`, the Potency in assay [1] is > 92 µM (inactive); in [10] it was 9.79 µM (active); in assay [15] it was 15.8 µM (active); in assay [3], 5.01 µM (active). In addition, the activation in assay [6] was -1.34% (inactive). Moreover, the result in assay [7], in assay [17], in assay [13] and in [20] was inactive. Besides, the max response in assay [16] was 20.9%. Also, the Potency result in assay [18] and in assay [14] was “inactive” throughout.
